From PubChem BioAssay (NCATS)
Records with an inconclusive call do not appear. Active and inactive are the calls of the source. Unless noted, calls follow the shape of the dose curve; as a rule, active = well fitted curve in the direction sought with a large enough effect; inconclusive = small, poorly fitted or top-dose-only effect, or another doubt; inactive = no such curve, though single readings can be large; an effect the other way counts as inactive or inconclusive.

Columns and labels:
[1] = Cell Viability - BJ (AID 421; calls by dose curve;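 also: potency is read from the fitted curve at half-maximal effect; cells exposed to compound for 40 hours at 37 °C before readout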); conditions: BJ fibroblast viability, qHTS
In short: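 Cytotoxicity as drop in intracellular ATP (CellTiter-Glo, 20 min RT) after 40 hr compound exposure of BJ fibroblasts at 37 °C. Titrations scaled between DMSO and 100 uM tamoxifen, Hill-fitted for AC50.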

[2] = Cell Viability - Jurkat (AID 426;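 active = dose-dependent loss of cell ATP signal giving a full or clear fitted curve, ranked by lower potency value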;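 also: potency is read from the fitted curve at half-maximal effect; cells exposed to compound for 40 hours at 37 °C before ATP read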); conditions: qHTS
In short: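 Cytotoxicity was scored as loss of cellular ATP, measured by luciferase-based luminescence, in Jurkat clone E6-1 cells after 40 h compound treatment; tamoxifen and doxorubicin served as positive controls.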

[3] = Cell Viability - Hek293 (AID 427;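 active = compounds whose dose-response curve shows a full or clear partial loss of cell viability, called from curve shape rather than a numeric limit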;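 also: potency is read from the fitted curve at half-maximal effect; cells exposed to compound for 40 hours at 37 °C before reading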); conditions: qHTS
In short: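 Luminescent ATP content (CellTiter-Glo, 20 min at room temperature) was measured after a 40 hr, 37 °C compound exposure of HEK293 cells. AC50 values came from Hill-equation fits of qHTS concentration-response data normalized to DMSO and 100 uM tamoxifen.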

[4] = Cell Viability - HepG2 (AID 433; calls by dose curve;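 also: potency is read from the fitted curve at half-maximal effect; cells exposed to compound for 40 hours; potency for ATP loss meaning cytotoxicity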); conditions: qHTS
In short: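 Cytotoxicity read as ATP loss (CellTiter-Glo luminescence) after 40 hr compound exposure of HepG2, 1500 cells/well, 37 °C. AC50 by Hill equation; 0% set by DMSO, 100% inhibition by 100 uM tamoxifen.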

[5] = Cell Viability - MRC5 (AID 434; calls by dose curve;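 also: potency is read from the fitted curve at half-maximal effect; cells exposed to compound for 40 hours at 37 °C; potency reflects cytotoxicity seen as loss of intracellular ATP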); conditions: MRC5 lung fibroblast viability, qHTS
In short: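 AC50 values come from Hill-equation fits of intracellular ATP loss, measured by CellTiter-Glo luminescence. Normal lung fibroblasts (MRC5) had 40 hr compound treatment at 37 C, normalized between DMSO and 100 uM tamoxifen.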

[6] = Cell Viability - SK-N-SH (AID 435; calls by dose curve; also: potency is read from the fitted curve at half-maximal effect); conditions: SK-N-SH neuroblastoma cell viability qHTS
In short: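 qHTS cytotoxicity: CellTiter-Glo ATP luminescence after 40 h compound exposure of human neuroblastoma SK-N-SH cells at 37 °C. AC50 derived by Hill-equation fitting, with DMSO as basal and 100 uM tamoxifen as full inhibition.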

[7] = Cell Viability - N2a (AID 540); conditions: N2a mouse neuroblastoma cell viability; at 92.2 µM (top of the series);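 also: plate controls were DMSO alone for no effect and tamoxifen control for full effect; nearly all actives have a fitted effect of over 45% in size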
In short: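 In this qHTS cytotoxicity screen, ATP-dependent luciferase luminescence reports viable N2a cells after a 40 hr compound exposure in complete culture medium. Potencies are AC50 values from standard Hill equation fits.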

[8] = Cell Viability - HUV-EC-C (AID 542);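 also: cells exposed to compound for 40 hours; % is scaled to controls: 0 for no effect and ±100 for the full control effect; nearly all actives have a fitted effect of over 35% in size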
In short: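 Concentration-dependent ATP loss in HUV-EC-C cells is the measure. Exposure lasts 40 hr at 37 °C; luminescence follows CellTiter-Glo addition, and Hill fits give AC50.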

[9] = Cell Viability - H-4-II-E (AID 543);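 also: cells exposed to compound for 40 hours; % is scaled to controls: 0 for no effect and ±100 for the full control effect; nearly all actives have a fitted effect of over 35% in size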
In short: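 AC50 from Hill-modelled qHTS concentration-response curves. H-4-II-E rat hepatoma cells in complete medium, 40 hr exposure at 37 °C, viability by CellTiter-Glo ATP luminescence.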

[10] = Cell Viability - SH-SY5Y (AID 544);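 also: cells exposed to compound for 40 hours; 0% = DMSO alone and -100% = 100 µM tamoxifen; nearly all actives have a fitted effect of over 55% in size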
In short: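 Quantitative HTS in SH-SY5Y neuroblastoma cells, 40 hr treatment at 37 °C, ATP content by luciferase luminescence; AC50 from Hill fits.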

[11] = Cell Viability - Renal Proximal Tubule (AID 545);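 also: cells exposed to compound for 40 hours; 0% = DMSO only and -100% = 100 µM tamoxifen; nearly all actives have a fitted effect of over 40% in size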
In short: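 Viability taken as intracellular ATP (CellTiter-Glo luminescence) after 40 hr, 37 °C compound treatment of primary proximal tubule cells from rat kidney, 1000 cells/well; Hill-equation fits of qHTS concentration-response data gave AC50.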

[12] = Cell Viability - Mesenchymal (AID 546);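 also: cells exposed to compound for 40 hours before reading; 0% = DMSO only and -100% = 100 µM tamoxifen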
In short: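 CellTiter-Glo luminescence (intracellular ATP, 20 min room temperature) after 40 hr compound exposure at 37 °C of 1000 glomerulus-derived human kidney mesenchymal cells/well; AC50 values obtained by fitting qHTS concentration-response data to the Hill equation.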

[13] = Cellular Toxicity (caspase-3) HepG2 (AID 654);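 also: cells exposed to compound for 16 hours before reading; 0% = DMSO alone and 100% = caspase signal from 100 µM tamoxifen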
In short: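 Concentration-response AC50 values reflect caspase-3/7 induction in HepG2 cells after 16 hours of compound exposure, quantified by luminescence from liberated aminoluciferin and referenced to 100 uM tamoxifen as full stimulation.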

[14] = Cellular Toxicity (caspase-3) Jurkat (AID 655);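 also: cells exposed to compound for 16 h at 37 °C before reading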
In short: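 Luminescent Caspase-Glo 3/7 read-out (20 min, room temperature) after 16 h compound treatment at 37 C of 5000 Jurkat cells per well. AC50 derived by Hill-equation fitting, scaled between DMSO basal and 100 uM tamoxifen stimulation.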

[15] = Cellular Toxicity (caspase-3) HUV-EC-C (AID 656);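 also: 0% = DMSO basal and 100% = 100 µM tamoxifen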
In short: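 Luminescent Caspase-Glo 3/7 readout after 16 h, 37 °C compound exposure of HUV-EC-C endothelial cells, 1000 per well, complete medium. AC50 derived by Hill fitting, with DMSO as baseline and 100 uM tamoxifen as full activation.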

[16] = Cellular Toxicity (caspase-3) BJ (AID 658);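 also: 0% = DMSO basal and 100% = 10 µM staurosporine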
In short: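 Caspase-Glo 3/7 luminescence, read 1 hr after reagent at room temperature, in normal BJ fibroblasts exposed 16 hours at 37 °C. AC50 values from Hill-equation concentration-response, scaled between DMSO basal and 10 uM staurosporine as 100%.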

[17] = Cellular Toxicity (caspase-3) MRC-5 (AID 659);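 also: 0% = DMSO basal and 100% = 10 µM staurosporine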
In short: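 Luminescent Caspase-Glo 3/7 read-out (1 h, room temperature) after a 16 h, 37 °C compound exposure of MRC-5 lung fibroblasts at 1500 cells/well. Concentration-response AC50 from Hill equation; 0% DMSO, 100% 10 uM staurosporine.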

[18] = Cellular Toxicity (caspase-3) Mesangial (AID 660);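 also: combined caspase 3 and 7 activity read by Caspase-Glo luminescence; cells exposed to compound for 16 h before the caspase read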
In short: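 AC50 values come from Hill-equation fits of caspase 3/7 activation, measured as Caspase-Glo luminescence in human glomerular mesangial cells exposed to compound for 16 h at 37 °C; 100% set by 100 uM tamoxifen.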

[19] = Cellular Toxicity (caspase-3) SK-N-SH (AID 661);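 also: 0% = DMSO basal and 100% = 10 µM staurosporine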
In short: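 Apoptosis readout in SK-N-SH neuroblastoma: Caspase-Glo 3/7 luminescence following 16 hr treatment in complete culture medium. Normalization used DMSO and 10 uM staurosporine controls.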

[20] = Cellular Toxicity (caspase-3) N2a (AID 665);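 also: compound exposure lasted 16 h at 37 °C before readout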
In short: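 Concentration-response qHTS: compound-induced caspase-3/7 luminescence in N2a cells (16 h, 37 °C), relative to DMSO and 10 uM staurosporine controls; AC50 obtained using the standard Hill equation.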

[21] = Cellular Toxicity (caspase-3) NIH 3T3 (AID 666);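 also: 0% = DMSO basal and 100% = 100 µM tamoxifen stimulation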
In short: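 Activity: caspase-3/7 induction, NIH 3T3 cells, 16 hr treatment at 37°C, luminescent Caspase-Glo detection; AC50 via Hill equation.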

[22] = Cellular Toxicity (caspase-3) Renal Proximal Tubule (AID 667);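 also: cells exposed to compound for 16 hours at 37 °C before detection; 0% = DMSO basal and 100% = 10 µM staurosporine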
In short: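 Caspase 3/7 activation measured by luminescent aminoluciferin release in primary rat proximal tubule cells after 16 hr compound exposure at 37 °C. AC50 from Hill-fitted concentration-response, scaled between DMSO and 10 uM staurosporine.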

[23] = biological target: Cytochrome P450 3A4 (Homo sapiens) (UniProt P08684); assay: qHTS Assay for Inhibitors and Substrates of Cytochrome P450 3A4 (AID 884); also: % is scaled to controls: 0 for no effect and ±100 for the full control effect; nearly all actives have a fitted effect of over 50% in size
Cytochrome P450 3A4 (Homo sapiens), sequence (P08684 whole entry, looked up): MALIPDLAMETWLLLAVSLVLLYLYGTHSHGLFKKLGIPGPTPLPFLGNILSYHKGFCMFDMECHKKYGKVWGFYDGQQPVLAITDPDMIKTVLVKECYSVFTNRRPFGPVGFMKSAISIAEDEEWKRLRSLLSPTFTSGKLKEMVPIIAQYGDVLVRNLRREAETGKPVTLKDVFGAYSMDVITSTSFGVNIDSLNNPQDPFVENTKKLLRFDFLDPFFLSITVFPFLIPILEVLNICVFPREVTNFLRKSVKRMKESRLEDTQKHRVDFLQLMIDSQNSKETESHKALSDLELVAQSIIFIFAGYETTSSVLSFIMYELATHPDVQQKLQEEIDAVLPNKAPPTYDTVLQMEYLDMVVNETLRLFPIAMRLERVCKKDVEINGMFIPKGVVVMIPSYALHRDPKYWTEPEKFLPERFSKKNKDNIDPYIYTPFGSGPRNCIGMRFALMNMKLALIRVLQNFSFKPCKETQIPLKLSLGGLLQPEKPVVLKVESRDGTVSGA
In short: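 Luminescent readout of luciferin produced by CYP3A4 (20 nM) dealkylation of Luciferin-PPXE, 25 uM (its KM). NADPH-driven reaction ran 60 min at RT after 10 min compound preincubation; data scaled to 57 uM ketoconazole as 100% inhibition.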

[24] = Cell Viability - LYMP2-001 (AID 921);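 also: 0% = DMSO only and full inhibition = tetraoctylammonium bromide control wells; nearly all actives have a fitted effect of over 70% in size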
In short: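 Cellular ATP loss read by luciferase luminescence after 24 h compound exposure at 37 C in complete medium. LYMP2-001 lymphoblastoid cells, 2500/well; qHTS concentration-response data fitted with Hill equation for AC50.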

[25] = MultiTox-Fluor Cytotoxicity Assay - LYMP1-001 - Dead Cells (AID 946)
In short: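 Cytotoxicity as increased dead-cell protease fluorescence (bis-AAF-R110, 485/520 nm), read 60 min after MultiTox-Fluor reagent. Human lymphoblastoid line exposed 16 h; Hill-fitted AC50, with DMSO as 0% and 15 uM tetraoctylammonium bromide as 100%.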

[26] = MultiTox-Fluor Cytotoxicity Assay - LYMP1-001 - Live Cells (AID 947);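 also: 0% = DMSO only and full inhibition = tetraoctylammonium bromide control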
[27] = MultiTox-Fluor Cytotoxicity Assay - LYMP1-002 - Live Cells (AID 955); also: % is scaled to controls: 0 for no effect and ±100 for the full control effect
In short: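 In this qHTS viability format, lymphoblastoid cells (LYMP1-002, human) received compound for 16 hr at 37 C. Fluorogenic GF-AFC cleavage by viable cells was detected at 405/510 nm after 1 h at room temperature.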

[28] = MultiTox-Fluor Cytotoxicity Assay - LYMP1-002 - Dead Cells (AID 960); also: nearly all actives have a fitted effect of over 60% in size
In short: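 Concentration-dependent increases in membrane-leaked protease activity are quantified in LYMP1-002 cells after 16 hr treatment; values are normalized against DMSO and tetraoctylammonium bromide (15 uM) controls and AC50 derived by Hill modeling.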

[29] = MultiTox-Fluor Cytotoxicity Assay - LYMP1-003 - Dead Cells (AID 961); also: nearly all actives have a fitted effect of over 70% in size
In short: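 Dead-cell protease release, detected as bis-AAF-R110 fluorescence at 485/520 nm, was measured in LYMP1-003 cells after 16 h compound treatment at 37 C. AC50 values came from Hill-modeled qHTS curves normalized to DMSO (0%) and 15 uM tetraoctylammonium bromide (100%).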

[30] = MultiTox-Fluor Cytotoxicity Assay - LYMP1-003 - Live Cells (AID 962);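 also: 0% = DMSO only and full loss = 92 µM tetraoctylammonium bromide; cytotoxic hits lower the live-cell protease signal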
In short: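 Human lymphoblastoid line LYMP1-003 in complete culture medium, treated 16 hr with titrated compounds. Viable cells quantified via cell-permeant GF-AFC substrate fluorescence; AC50 derived by Hill fitting.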

[31] = Cell Viability - LYMP1-003 - Assay at 24 hr (AID 963);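 also: plate controls were DMSO only for no effect and tetraoctylammonium bromide positive control for full effect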
In short: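 The lymphoblastoid line was treated with titrated compounds for 24 hours, and viable cell number estimated from luciferase-based ATP luminescence.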

[32] = Cell Viability - LYMP1-003 - Assay at 40 hr (AID 964); also: % is scaled to controls: 0 for no effect and ±100 for the full control effect; nearly all actives have a fitted effect of over 60% in size
In short: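 Acute toxicity is scored as a concentration-dependent loss of intracellular ATP in LYMP1-003 cells (2500/well, complete medium) after 40 hr at 37 C, measured by CellTiter-Glo luminescence; AC50 values derive from standard Hill modelling.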

[33] = Cell Viability - LYMP2-003 (AID 965);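 also: cells exposed to compounds for 24 h before reading; 0% = DMSO only and full effect = 92 µM tetraoctylammonium bromide; nearly all actives have a fitted effect of over 50% in size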
In short: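 CellTiter-Glo luminescence quantified ATP loss after 24 h compound treatment of LYMP2-003 lymphoblastoid cells at 37 C. Titration series were fitted with the standard Hill equation to give AC50.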

[34] = Cell Viability - LYMP2-004 (AID 966);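 also: plate controls were DMSO only for no effect and tetraoctylammonium bromide control for full effect; nearly all actives have a fitted effect of over 65% in size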
In short: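 Viable-cell number estimated from ATP luminescence (CellTiter-Glo) in 2500 human lymphoblastoid cells/well after 24 hr at 37 C with compound. AC50 fitted to the standard Hill equation.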

[35] = Cell Viability - LYMP2-005 (AID 967);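 also: plate controls were DMSO only for no effect and 92 µM tetraoctylammonium bromide control for full effect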
In short: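 LYMP2-005 human lymphoblastoid cells (2500/well) were treated with compounds for 24 h at 37 C. Intracellular ATP was then measured by CellTiter-Glo luminescence after 30 min at room temperature. AC50 values came from Hill-equation fits of qHTS concentration-response data.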

[36] = Cell Viability - LYMP2-009 (AID 968);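 also: 0% = DMSO alone and the full-kill end = tetraoctylammonium bromide at 92 µM; nearly all actives have a fitted effect of over 55% in size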
[37] = Cell Viability - LYMP2-011 (AID 969)
In short: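 Cells seeded at 2500 per well rest 5 hr before compound addition, then incubate 24 hr at 37 C. CellTiter-Glo reagent is added for 30 min at room temperature before luminescence detection.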

[38] = Cell Viability - LYMP2-013 (AID 970)
In short: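 In complete culture medium, human lymphoblastoid cells were dosed for 24 hr at 37 C, with tetraoctylammonium bromide (6.4pM to 92 uM) as positive control. Viability reflects luciferase-based ATP signal; AC50 derived from concentration-response curves.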

[39] = Cell Viability - LYMP2-015 (AID 971)
In short: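 AC50 values reflect Hill-model fits of ATP-based luminescence (CellTiter-Glo) from a human lymphoblastoid line, 2500 cells/well, treated 24 hr at 37 C.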

[40] = Cell Viability - LYMP2-017 (AID 972)
In short: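 In this qHTS format, lymphoblastoid cells in complete medium receive test compound for a day at 37 C before ATP content is quantified by luciferase luminescence. Reported AC50 figures come from standard Hill-equation curve fitting.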

[41] = Cell Viability - LYMP2-019 (AID 973)
In short: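 AC50 values come from Hill-equation modelling of qHTS concentration-response curves, where viability is measured as luciferase-based ATP luminescence in the lymphoblastoid line after 24 hr compound exposure in complete culture medium.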

[42] = Cell Viability - LYMP2-021 (AID 974)
In short: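 In qHTS format, compounds are tested against 2500 lymphoblastoid cells per well for 24 h; viable cell number is inferred from ATP-driven luciferase light, and Hill-equation fitting yields AC50 values.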

[43] = Cell Viability - LYMP2-023 (AID 975)
In short: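 In this qHTS, ATP-based luciferase luminescence (CellTiter-Glo) is quantified in human lymphoblastoid cells after 24 hr compound treatment at 37 C; tetraoctylammonium bromide serves as positive control. Concentration-response curves are Hill-fitted to give AC50.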

O=Cc1ccccc1
inactive: Potency [1] > 92 µM | Potency [2] > 92 µM | Potency [3] > 92 µM | Potency [4] > 92 µM | Potency [5] > 92 µM | Potency [6] > 92 µM | activity change, negative = cytotoxicity [7] 6.11% | outcome [8] | outcome [9] | outcome [10] | outcome [11] | outcome [12] | outcome [13] | outcome [14] | outcome [15] | outcome [16] | outcome [17] | outcome [18] | outcome [19] | outcome [20] | outcome [21] | outcome [22] | Potency [23] | outcome [24] | Potency [25] | outcome [26] | outcome [27] | Potency [28] | Potency [29] | outcome [30] | outcome [31] | Potency [32] | outcome [33] | outcome [34] | outcome [35] | outcome [36] | outcome [37] | outcome [38] | outcome [39] | outcome [40] | outcome [41] | outcome [42] | outcome [43]
